# From PubChem BioAssay (NCI)
# This is part of a sample that, as a whole, favours compounds with a hit. Of some 83,000 tested, about 20% had one in any assay.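 A percent growth of 40 corresponds to 60% growth inhibition; 0 means no net growth; -100 means all cells died. Active threshold: below 10.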 A number with no mark means an inactive call. The source made the active and inactive calls.
# Tested on: MDA-MB-435 melanoma
# Test: NCI-60 one-dose screen, 48 h (100 = growth as untreated, 0 = no growth, -100 = all killed)
# Conditions: 10 µM unless noted
# Procedure: Growth inhibition of the MDA-MB-435 human Melanoma tumor cell line is measured as a screen for anti-cancer activity. Cells are grown in 96 well plates and exposed to the test compound for 48 hours. Compounds are tested at a single concentration, which is 10^-5 M for most compounds. The reported endpoint is percent growth (GI% or GIPRCNT), where numbers from 0 - 100% represent growth inhibition, and numbers from -100% - 0 represent cell death. For example, a value of 40 represents 60% growth inhibition. A value of 0 means no net growth occurred over the course of the experiment. A value of -40 indicates 40% of cells at the beginning of the experiment died by the end of the experiment. A value of -100 means all cells are dead at the end of the experiment.
# NCI-60 Human Tumor Cell Lines Screen was performed using the standard one-dose NCI protocol, which is described in more detail at https://dtp.cancer.gov/discovery_development/nci-60/default.htm.
# Compounds with GIPRCNT values below 10 were considered active. Activity score was based on GIPRCNT using the following formula: […]
# Score is 0 for GIPRCNT values of 100 or above, 50 for GIPRCNT values of 0, and 100 for GIPRCNT values of -100.
row,Compound,growth
1,COc1ccc(N/N=C/c2c(-c3ccc(S(C)(=O)=O)cc3)nc3ccccn23)cc1,34.1%
2,O=C1c2c(c3c4cccnc4[nH]c3c3ccc4ccccc4c23)C(=O)N1CCO,85.1%
3,O=C1Nc2cc(Cl)ccc2/C1=C\c1ccc(OCc2ccc([N+](=O)[O-])cc2)cc1,80.2%
4,O=C(N/N=C/c1ccco1)c1[nH]c2ccc(Br)cc2c1-c1ccccc1,0.898% (active)
5,COc1cc(/C=C/C(=O)c2ccc(F)cc2)ccc1Oc1nc(NCCO)nc(N2CCOCC2)n1,48%
6,N#Cc1ccc(C(=O)CSc2nc(Nc3ccc(S(N)(=O)=O)cc3)c3ccccc3n2)cc1,108%
7,O=C(N/N=C/c1ccc(Cl)s1)c1[nH]c2ccc(Br)cc2c1-c1ccccc1,-8.88% (active)
8,CC(=O)Oc1ccccc1C(=O)Nc1ccc(C(=O)/C=C/c2ccncc2)cc1,18.2%
9,NS(=O)(=O)c1cccc(Nc2nc(SCC(=O)c3ccc(Br)cc3)nc3ccccc23)c1,75.3%
10,N/C(=N\c1nc2c(Cl)cc(Cl)cc2s1)C(Cl)(Cl)Cl,75.6%
11,Cn1ccnc1C(=O)/C=C/c1ccc(NC(=O)Nc2ccccc2)cc1,-13.3% (active)
12,O=C1C2=C(C(=O)c3c(O)cccc31)C(c1ccco1)c1sc(=O)[nH]c1S2 (stereo not given),-45.3% (active)
13,O=C(c1ccc(Cl)cc1)C1[C@H](c2ccc(Cl)cc2)[C@@H](c2ccccc2)NC12C(=O)Nc1ccc(Br)cc12 (stereo not given in full),34.8%
14,COc1ccc(NC2=C(Cl)C(=O)C(C)=C(C)C2=O)cc1OC,103%
15,COc1cc(-c2nc3ccc(-c4nnc(SCC(=O)Nc5ccc(C(=O)/C=C/c6ccc(Cl)cc6)cc5)o4)cc3[nH]2)cc(OC)c1OC,99%
16,CN1CCN(Cc2ccc(NC(=O)c3cncc(C#Cc4cnc5[nH]ncc5c4)c3)cc2C(F)(F)F)CC1,8.99% (active)
17,C/C(=N\NC(N)=O)c1c(O)sc(=O)[nH]c1=O,104%
18,CC(=O)Oc1ccccc1C(=O)Nc1cc(C(C)C)ccc1C,11.1%
19,Cn1c(SCC(=O)c2cccs2)nc2ccccc2c1=O,103%
20,CC(C)Sc1nc(Nc2ccc(S(N)(=O)=O)cc2)c(C#N)c(-c2ccc(F)cc2)n1,49.9%

row,Compound,growth
1,Cc1ccc(C(=O)Nc2cccc(C(F)(F)F)c2)cc1Nc1nc(-c2cnccn2)nc2c1cnn2C,35.9%
2,COc1cccc(-c2nn(-c3ccccc3)cc2-c2ccnc(N3CCN(C(=O)Nc4ccc(F)cc4)CC3)c2)c1,49.9%
3,OC1CCN(CCCOc2c3ccccc3nc3c2oc2ccc(Cl)cc23)CC1,-40.6% (active)
4,COc1ccc(/C=C2\SC(=Nc3cc(C)[nH]n3)NC2=O)cc1,92.4%
5,COc1ccc(C(=O)/C=C/c2ccc(OCc3ccc(Cl)cc3)c(OC)c2)cc1OC,79.4%
6,Cc1nc(-c2cc3ccccc3oc2=O)ccc1C(=O)/C=C/c1ccc(Cl)c(Cl)c1,103%
7,CS(=O)(=O)c1ccc(-c2nc3ccccn3c2/C=N/Nc2nc(-c3ccc(Br)cc3)cs2)cc1,97.2%
8,C#Cc1nc(C2=C(C)C(O)CC2)cs1 (stereo not given),105%
9,CS(=O)(=O)Nc1ccc(-c2nn(-c3ccc(S(C)(=O)=O)cc3)cc2/C=C/C(=O)c2ccc(NC(=O)CO[N+](=O)[O-])cc2)cc1,106%
10,CCC/C=C/C=C/C(=O)N[C@@H](Cc1cc(F)cc(F)c1)C(=O)N[C@@H]1C(=O)N2CCC[C@H]2C(=O)N2CCCC[C@H]2C(=O)N[C@@H](C)C(=O)N2C[C@H](C)C[C@H]2C(=O)O[C@H]1C,17%
11,CCCCCCNC(=O)Oc1ccc(/C(=C(/C)c2ccccc2)c2ccc(OCCN3CCCCCC3)cc2)cc1,49.6%
12,COC(=O)C1CCCN(S(=O)(=O)/N=C2\NC(=O)NC2=C(Cl)Cl)C1 (stereo not given),111%
13,CCOC(=O)c1c(Nc2ccccc2)nn2c(N)c(C#N)c(-c3ccc(OC)cc3)nc12,79%
14,Cn1cc(-c2cc(N)n3nc(-c4cn(C)c5ccc(Cl)cc45)cc3n2)c2cc(Cl)ccc21,16.5%
15,COc1ccc(C(=O)c2cc(C(=O)/C=C/c3c(Cl)cccc3Cl)c3cc(C)ccn23)cc1,99.6%
16,CCOc1ccc2nc(NC(=O)c3ccc(C(F)(F)F)cc3)sc2c1,96.6%
17,COc1ccccc1C(=O)CSc1nc(Nc2ccc(S(N)(=O)=O)cc2)c2ccccc2n1,90.4%
18,Fc1ccc(-c2cc3nc(C(Cl)Cl)nc(-c4ccccc4)n3n2)cc1,6.42% (active)
19,C#C[C@]1(O)CC[C@H]2[C@@H]3CC=C4c5sc(Nc6ccc(Cl)cn6)nc5CC[C@]4(C)[C@H]3CC[C@@]21C,41.4%
20,CC(=NNc1ncnc2ccccc12)c1ccc(S(C)(=O)=O)cc1,106%
